Data: the supplement of paper PMC9262897, “Low-cost anti-mycobacterial drug discovery using engineered E. coli” (Nature Communications, 2022)
Counter-ions that a name gives are not always drawn. ± gives the standard deviation of the averaged measurements.

What was measured:
Assay in all cases: growth (OD600 after 10 h); higher = more growth (less inhibition)
[1] = system: E. coli TESEC Alr+ wild-type control; conditions: compound 0.1 mM; raw OD600 reference: median of DMSO wells 0.241, cell-free background 0.041
Description: (§1)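 TESEC Mtb Alr E. coli, or the Alr+ wild-type control, in 384-well plates with Prestwick library compounds at 0.1 mM and 1% DMSO, across arabinose induction levels of 1E3 to 1E7 nM. Growth is read as OD600 after 10 h at 37 °C in triplicate biological replicates.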

[2] = system: E. coli TESEC Mtb Alr; conditions: compound 0.1 mM
Description: as §1

[3] = system: E. coli TESEC Mtb Asd; conditions: compound 0.1 mM
Description: (§2)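 TESEC E. coli strains in which the native enzyme is deleted and replaced by arabinose-inducible Mtb Asd, DapB, CysH or TrpD, each grown in its selective medium. Strains were screened against the Prestwick library at 0.1 mM and 1% DMSO in 384-well format at low and high arabinose induction. Growth is read as OD600 after 10 h in triplicate.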

[4] = system: E. coli TESEC Mtb DapB; conditions: compound 0.1 mM
Description: as §2

[5] = system: E. coli TESEC Alr+ wild-type control; conditions: compound 0.1 mM; raw OD600 reference: median of DMSO wells 0.49, cell-free background 0.052
Description: (§3)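 TESEC Mtb Alr E. coli (ΔaraC ΔtolC ΔentC Δalr ΔdadX, arabinose-inducible Mtb Alr) or the Alr+ wild-type control strain, grown in defined M9-fructose medium without D-alanine in 96-well plates with Prestwick library compounds at 0.1 mM and 1% DMSO. Low Alr induction is 0.1 µM arabinose and high induction is 10 mM arabinose.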

[6] = system: E. coli TESEC Mtb Alr; conditions: compound 0.1 mM; remark: listed apart in the source
Description: as §3

[7] = arabinose 1000 nM, raw OD600 reference: median of DMSO wells 0.294, cell-free background 0.041
[8] = arabinose 10000 nM, raw OD600 reference: median of DMSO wells 0.264, cell-free background 0.041
[9] = arabinose 100000 nM, raw OD600 reference: median of DMSO wells 0.201, cell-free background 0.041
[10] = arabinose 1000000 nM, raw OD600 reference: median of DMSO wells 0.193, cell-free background 0.041
[11] = arabinose 10000000 nM, raw OD600 reference: median of DMSO wells 0.146, cell-free background 0.041
[12] = arabinose induction (level): High, raw OD600 reference: median of DMSO wells 0.331, cell-free background 0.041
[13] = arabinose induction (level): Low, raw OD600 reference: median of DMSO wells 0.417, cell-free background 0.041
[14] = arabinose induction (level): High, raw OD600 reference: median of DMSO wells […], cell-free background 0.041
[15] = arabinose induction (level): Low, raw OD600 reference: median of DMSO wells 0.227, cell-free background 0.041
[16] = arabinose 100 nM, raw OD600 reference: median of DMSO wells 0.413, cell-free background 0.052
[17] = arabinose 10000000 nM, raw OD600 reference: median of DMSO wells […], cell-free background 0.052

Structure (SMILES)	growth [1]	growth [2, 7]	growth [2, 8]	growth [2, 9]	growth [2, 10]	growth [2, 11]	growth [3, 12]	growth [3, 13]	growth [4, 14]	growth [4, 15]	growth [5]	growth [6, 16]	growth [6, 17]
CCOc1ccccc1OCC1CNCCO1 (centres undefined) [Viloxazine hydrochloride]	0.236 ± 0.0043	0.294 ± 0.023	0.273 ± 0.0049	0.193 ± 0.011	0.196 ± 0.01	0.135 ± 0.0069	0.251 ± 0.022	0.386 ± 0.012	0.172 ± 0.029	0.211 ± 0.019	0.539 ± 0.074	0.406 ± 0.011	0.366 ± 0.0079
Cc1cc(/C=C/c2ccc3cc(N(C)C)ccc3[n+]2C)c(C)n1-c1ccccc1 [Pyrvinium pamoate]	0.0976 ± 0.0031	0.0602 ± 0.0021	0.0614 ± 0.0072	0.0747 ± 0.009	0.0511 ± 0.00066	0.0872 ± 0.0092	0.071 ± 0.00096	0.0642 ± 0.0028	0.0704 ± 0.0048	0.0798 ± 0.011	0.141 ± 0.019	0.142 ± 0.013	0.162 ± 0.025
C[C@]12C=CC(=O)C=C1CC[C@@H]1[C@@H]2[C@@H](O)C[C@@]2(C)[C@H]1CC[C@]2(O)C(=O)CO [Prednisolone]	0.213 ± 0.0043	0.263 ± 0.0084	0.248 ± 0.01	0.162 ± 0.0057	0.147 ± 0.0034	0.13 ± 0.0047	0.258 ± 0.038	0.456 ± 0.034	0.179 ± 0.015	0.254 ± 0.041	0.514 ± 0.065	0.426 ± 0.009	0.306 ± 0.011
Cc1cnc(C(=O)O)c[n+]1[O-] [Acipimox]	0.244 ± 0.006	0.304 ± 0.025	0.247 ± 0.0063	0.218 ± 0.029	0.1751 ± 0.0015	0.1397 ± 0.00085	0.263 ± 0.085	0.282 ± 0.065	0.199 ± 0.013	0.217 ± 0.021	0.497 ± 0.06	0.41 ± 0.009	0.338 ± 0.021
C[C@H](CS)C(=O)N1CCC[C@H]1C(=O)O [Captopril]	0.259 ± 0.003	0.291 ± 0.019	0.253 ± 0.012	0.198 ± 0.027	0.176 ± 0.0095	0.148 ± 0.011	0.358 ± 0.044	0.399 ± 0.027	0.187 ± 0.019	0.21 ± 0.027	0.475 ± 0.059	0.41 ± 0.0091	0.382 ± 0.021
Cc1c(-c2ccccc2)oc2c(C(=O)OCCN3CCCCC3)cccc2c1=O [Flavoxate hydrochloride]	0.139 ± 0.0069	0.171 ± 0.0084	0.248 ± 0.0097	0.145 ± 0.0026	0.105 ± 0.0025	0.139 ± 0.0023	0.217 ± 0.06	0.381 ± 0.04	0.168 ± 0.011	0.234 ± 0.12	0.414 ± 0.023	0.398 ± 0.015	0.262 ± 0.019
CC(N)CCCC(C)(C)O (centres undefined) [Heptaminol hydrochloride]	0.252 ± 0.0036	0.285 ± 0.011	0.26 ± 0.013	0.204 ± 0.04	0.1796 ± 0.0016	0.141 ± 0.0064	0.357 ± 0.015	0.442 ± 0.022	0.188 ± 0.0059	0.195 ± 0.02	0.501 ± 0.054	0.407 ± 0.011	0.36 ± 0.0092
O=C1Cc2cc(CCN3CCN(c4nsc5ccccc45)CC3)c(Cl)cc2N1 [Ziprasidone  Hydrochloride]	0.133 ± 0.0045	0.174 ± 0.008	0.249 ± 0.0058	0.195 ± 0.0098	0.179 ± 0.0086	0.201 ± 0.0095	0.418 ± 0.051	0.363 ± 0.035	0.222 ± 0.027	0.308 ± 0.076	0.427 ± 0.011	0.378 ± 0.0087	0.338 ± 0.013
CC(C)(C(=O)O)c1ccc(C(O)CCCN2CCC(C(O)(c3ccccc3)c3ccccc3)CC2)cc1 (centres undefined) [Fexofenadine HCl]	0.228 ± 0.0075	0.314 ± 0.0088	0.285 ± 0.0078	0.212 ± 0.017	0.184 ± 0.011	0.157 ± 0.0041	0.235 ± 0.015	0.348 ± 0.069	0.201 ± 0.025	0.266 ± 0.036	0.567 ± 0.054	0.431 ± 0.0065	0.309 ± 0.013
Cc1cc(N)c2ccccc2[n+]1CCCCCCCCCC[n+]1c(C)cc(N)c2ccccc21 [Dequalinium dichloride]	0.048 ± 0.0004	0.04803 ± 0.00032	0.0469 ± 0.00052	0.04963 ± 0.00015	0.0458 ± 0.00071	0.049 ± 0.0001	0.0691 ± 0.0051	0.0634 ± 0.006	0.0601 ± 0.004	0.0586 ± 0.0011	0.0513 ± 0.0018	0.0979 ± 0.005	0.0648 ± 0.0024
CCC1(c2ccccc2)NC(=O)N(C)C1=O (centres undefined) [Mephenytoin]	0.249 ± 0.0037	0.299 ± 0.0081	0.287 ± 0.011	0.201 ± 0.014	0.204 ± 0.013	0.152 ± 0.0052	0.235 ± 0.029	0.328 ± 0.072	0.184 ± 0.013	0.24 ± 0.037	0.501 ± 0.091	0.427 ± 0.0055	0.31 ± 0.011
CC1=C(/C=C/C(C)=C/C=C/C(C)=C/C(=O)O)C(C)(C)CCC1 [Retinoic acid]	0.281 ± 0.008	0.309 ± 0.012	0.262 ± 0.006	0.246 ± 0.0066	0.149 ± 0.006	0.162 ± 0.015	0.355 ± 0.11	0.41 ± 0.0091	0.186 ± 0.0028	0.2256 ± 0.00047	0.476 ± 0.045	0.45 ± 0.0056	0.301 ± 0.013
CC(C)c1c(C(=O)Nc2ccccc2)c(-c2ccccc2)c(-c2ccc(F)cc2)n1CC[C@@H](O)C[C@@H](O)CC(=O)O [Atorvastatin]	0.12 ± 0.0024	0.177 ± 0.0077	0.108 ± 0.0075	0.168 ± 0.0033	0.0909 ± 0.0015	0.136 ± 0.0052	0.169 ± 0.018	0.169 ± 0.018	0.171 ± 0.018	0.183 ± 0.031	0.217 ± 0.011	0.352 ± 0.058	0.175 ± 0.037
